Calls of active or inactive are those of the source. Unless noted, no rule for the calls is given here.
Columns and labels:
[1] = system: XIP peptide (Xip251-270) binding; experiment: XIP fragment 251-270 binding compounds – biochemical, small-molecule microarray, fluorescence 635/667 nm, 0.1 µg/mL protein, primary screen (AID 1182); details: fluorescent protein binding, 635 nm, higher = more signal, called active from +8 up or from −8 down
[2] = system: XIP peptide (Xip251-270); experiment: compounds binding XIP fragment 251-270 – biochemical, small-molecule microarray, fluorescence 635/667 nm, 0.5 µg/mL protein, primary screen (AID 1183); details: fluorescence 635 nm, higher = more signal
[3] = blood-stage malaria parasite viability loss – strain 3D7, DAPI fluorescence, 100 nL, primary screen (AID 1184);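 also: parasites grown inside human red blood cells in medium with human serum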; details: P. falciparum 3D7 growth, 3 d, higher = more signal
[4] = molecular target: Homeobox protein Hox-A13 (Mus musculus) (UniProt Q62424); experiment: disruptors of Hoxa13 oligonucleotide interaction – biochemical, fluorescence polarization, labeled oligonucleotide, primary screen (AID 1185); details: Hoxa13:DNA binding, 15 min, higher = more signal, called active from +8 up or from −8 down
[5] = blockers of DNA damage checkpoint Chk1 activation – imaging, HeLa, hydroxyurea, phospho-Chk1 antibody, percent positive cells, primary screen (AID 1186); details: hydroxyurea-induced phospho-Chk1 immunofluorescence imaging, higher = more signal
[6] = blockers of DNA damage checkpoint Chk1 activation – imaging, HeLa, hydroxyurea, phospho-Chk1 nuclear intensity, primary screen (AID 1187); details: hydroxyurea-induced phospho-Chk1 immunofluorescence imaging, higher = more signal

Sequence of Homeobox protein Hox-A13 (Mus musculus) (Q62424 whole entry, looked up): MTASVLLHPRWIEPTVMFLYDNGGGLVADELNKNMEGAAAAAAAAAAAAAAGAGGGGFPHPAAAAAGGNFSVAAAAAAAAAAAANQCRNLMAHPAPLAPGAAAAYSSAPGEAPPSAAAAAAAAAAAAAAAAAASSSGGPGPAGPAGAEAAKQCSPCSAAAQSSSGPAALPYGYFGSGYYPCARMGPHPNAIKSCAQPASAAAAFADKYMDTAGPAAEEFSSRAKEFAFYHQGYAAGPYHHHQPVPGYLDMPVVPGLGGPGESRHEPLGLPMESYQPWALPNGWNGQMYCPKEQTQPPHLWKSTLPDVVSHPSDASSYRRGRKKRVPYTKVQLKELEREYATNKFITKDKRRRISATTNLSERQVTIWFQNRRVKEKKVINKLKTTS

Compound | composite z-score [1] | composite z-score [2] | z-score [3] | z-score [4] | z-score [5] | z-score [6]
O=C1OCCC/C=C\[C@H]2OC34C=CCN(CCN5CCOCC5)C(=O)[C@H]3N(CCCO)C(=O)[C@@H]4C12 (some centres not stated) | 0.976 (inactive) | -1.17 | 0.211 | -6.44 (inactive) | 0.697 (inactive) | 0.826 (inactive)
CN1C(=O)C2C=CC(C(O)Cc3ccccc3)N(Nc3ccccc3)C2C1=O (configuration not stated) | -0.0041 (inactive) | 0.508 | 0.538 | -4.51 (inactive) | -0.444 (inactive) | -0.889 (inactive)
COc1ccc(C(=O)Nc2cccc(CN3C(=O)[C@]4(O[C@H](CCO)[C@@H]([Si](C)(C)c5ccc(OC)cc5)[C@@H]4C)c4ccccc43)c2)cc1 | -0.0488 (inactive) | 0.639 | -2.85 | -2.45 (inactive) | -0.204 (inactive) | -0.881 (inactive)
COCCOC(=O)N1C(=O)[C@@]2(c3cc(C#CCCO)ccc31)[C@H](c1ccc(OCCO)cc1)N1[C@H](c3ccccc3)[C@H](c3ccccc3)OC(=O)[C@H]1[C@@H]2C(=O)N1CCN(c2ncccn2)CC1 | -0.112 (inactive) | 0.676 | -1.98 | 0.671 (inactive) | 0.159 (inactive) | -0.0774 (inactive)
C#CCN(CC=C(C)C)[C@H](CO)c1ccccc1 | 0.102 (inactive) | -0.564 | -1.34 | -0.2 (inactive) | 0.557 (inactive) | 0.457 (inactive)
CC(=O)NCCCC[C@@H]1NC(=O)[C@@H]2C[C@H](C(=O)NCCCCCCNC(=O)CS)[C@H](c3cccc(OCCO)c3)N2C1=O | 0.732 (inactive) | 0.669 | -0.523 | -4.5 (inactive) | -0.223 (inactive) | -0.0198 (inactive)
COc1ccc(COC2OC[C@]3(C)[C@H]4C5=C(CN3C(=O)OC(C)(C)C)[C@H](C)C(CO)C(CO)C5CC[C@@H]24)cc1 (some centres not stated) | -0.188 (inactive) | 0.505 | -1.04 | -4.75 (inactive) | 0.721 (inactive) | 0.353 (inactive)
C=CCN1C(=O)[C@]2(O[C@H](CCO)[C@@H]([Si](C)(C)c3ccc(OC)cc3)[C@@H]2C)c2cc(N3C(=O)c4cccc5cccc3c45)ccc21 | 0.966 (inactive) | 0.749 | -2.74 | -3.37 (inactive) | -2.42 (inactive) | -1.91 (inactive)
COC(=O)[C@@]1(Cc2ccc(F)cc2)[C@H]2c3cc(C(=O)N(C)C)n(CC4CC4)c3C[C@H]2CN1C(=O)c1ccccc1 | 0.308 (inactive) | 0.524 | -1.33 | -2.84 (inactive) | -1.45 (inactive) | -1.76 (inactive)
O=C1OCCC/C=C\[C@H]2OC34C=CCN(Cc5ccccc5)C(=O)[C@H]3N(CCCCCCO)C(=O)[C@@H]4C12 (some centres not stated) | 0.704 (inactive) | -0.819 | -0.364 | -5.34 (inactive) | -0.121 (inactive) | 0.0626 (inactive)
C=C(COC)/C(=C/C[C@H](OC(=O)c1ccncc1)c1ccc(OCCO)cc1)c1cnc2ccccc2c1 | 0.908 (inactive) | 0.791 | -2.77 | -4.16 (inactive) | 0.157 (inactive) | 0.313 (inactive)
C=CCNC(=O)[C@H]1[C@@H]2C(=O)O[C@@H](c3ccccc3)[C@@H](c3ccccc3)N2[C@@H](c2ccccc2OCCO)[C@]12C(=O)Nc1ccc(C#CC3=CCCCC3)cc12 | -0.274 (inactive) | 0.769 | -2.06 | 2.46 (inactive) | -0.333 (inactive) | -0.739 (inactive)
[N-]=[N+]=Nc1ccccc1C[C@]1(C(N)=O)N=C(c2ccc(OCCCO)cc2)O[C@H]1c1ccccc1 | -0.254 (inactive) | 0.537 | -0.98 | -7.09 (inactive) | 0.0195 (inactive) | -0.54 (inactive)
[N-]=[N+]=Nc1ccccc1C[C@]1(C(=O)NCC(O)CO)N=C(c2ccc(OCCCO)cc2)O[C@H]1c1ccccc1N=[N+]=[N-] (some centres not stated) | 0.0936 (inactive) | -0.316 | -2.44 | -5.33 (inactive) | -0.467 (inactive) | -0.312 (inactive)
COc1ccc([Si](C)(C)[C@@H]2[C@@H](CC(=O)N3Cc4ccccc4C[C@H]3CO)O[C@]3(C(=O)N(C)c4c(Br)cc(C)cc43)[C@H]2C)cc1 | -0.223 (inactive) | 0.565 | -2.35 | -4.06 (inactive) | -0.79 (inactive) | -0.12 (inactive)
COCCOC(=O)N1C(=O)[C@@]2(c3cc(C#CCCO)ccc31)[C@H](C(=O)N1CCc3cc(OC)c(OC)cc3C1)[C@H]1C(=O)O[C@H](c3ccccc3)[C@H](c3ccccc3)N1[C@@H]2c1ccc(O)cc1 | 1.55 (inactive) | 0.798 | -0.439 | -2.01 (inactive) | -0.463 (inactive) | -0.656 (inactive)
COc1cc2c(cc1OC)CN(C(=O)[C@H]1[C@@H]3C(=O)O[C@@H](c4ccccc4)[C@@H](c4ccccc4)N3[C@@H](c3ccc(O)cc3)[C@]13C(=O)Nc1ccc(C#CC4=CCCCC4)cc13)CC2 | 0.546 (inactive) | 0.795 | -2.08 | 1.4 (inactive) | 0.138 (inactive) | 0.352 (inactive)
